Ten compounds from PubChem BioAssay (NCATS) can be followed below.

Records with an inconclusive call do not appear. A call without a number means that no potency is given here. Calls of active or inactive are those of the source. The call rests on the fitted dose curve; in most records, active means well fitted inhibition curve with a large enough effect; inconclusive means small, poorly fitted or top-dose-only effect; inactive means no such curve, though single readings can be large or run the other way.
Potency means the concentration at half of the fitted maximal effect.

This assay is described as follows: BET inhibitor-based combinations targeting novel dependencies in MECOM-rearranged (r) AML: HNT-34 cell line (AID 2202234). Further: nearly all actives have a fitted effect of over 35% in size. Conditions: HNT-34 AML viability, CellTiter-Glo luminescence, 48 h; series mostly up to 46 µM. In a few lines:
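Activity is given as area under the curve and as Z-AUC, mean-centred within each cell line. It comes from 11-point dose curves normalized to DMSO and empty wells. CellTiter-Glo luminescence was read after 48 hr drug exposure of 500 cells/well.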
For orientation: Cellular ATP, detected with luciferase, serves as a proxy for viable cell number.
On to `CN(C)[C@@H]1C(=O)C(C(N)=O)=C(O)[C@@]2(O)C(=O)C3=C(O)c4c(O)cccc4[C@@](C)(O)[C@H]3[C@H](O)[C@@H]12`, for which the Potency result was “inactive”.

As for `C/C(O)=C(\C#N)C(=O)Nc1cc(Br)ccc1Br`, the Potency result was “inactive”.

Turning to `CC1(C)CC(O)CC(C)(C)N1O`, the Potency result is “inactive”.

Consider `C[C@@H](C1CC[C@@]2(O)C3=CC(=O)[C@@H]4C[C@@H](O)[C@@H](O)C[C@]4(C)[C@H]3CC[C@]12C)[C@H](O)CCC(C)(C)O` (stereo not given in full), for which the Potency result was “inactive”.

Consider `COc1cc2cc(c1Cl)N(C)C(=O)C[C@H](OC(=O)C(C)C)[C@]1(C)O[C@@H]1[C@H](C)[C@@H]1C[C@@](O)(NC(=O)O1)[C@H](OC)/C=C/C=C(\C)C2`, for which the Potency entry was “inactive”.

Turning to `O=C(NCC1CCOCC1)c1cnc(Nc2ccc(Cl)cc2Cl)nc1C(F)(F)F`, the Potency result is “inactive”.

For the compound `C[C@]12CC[C@H](O)CC1=CC[C@@H]1[C@@H]2CC[C@]2(C)C(=O)CC[C@@H]12`, the Potency result is “inactive”.

On to `N#CC(O[C@@H]1O[C@H](CO[C@@H]2O[C@H](CO)[C@@H](O)[C@H](O)[C@H]2O)[C@@H](O)[C@H](O)[C@H]1O)c1ccccc1` (stereo not given in full), for which the Potency result was “inactive”.

As to `CN1C(=O)[C@@H](NC(=O)[C@H](CCC(F)(F)F)[C@H](CCC(F)(F)F)C(N)=O)N=C(c2ccccc2)c2ccccc21`, the Potency entry is “inactive”.

For `C[C@@H]1CC[C@@]2(OC1)O[C@H]1C[C@H]3[C@@H]4CC=C5C[C@@H](O[C@@H]6O[C@H](CO)[C@@H](O[C@@H]7O[C@@H](C)[C@H](O)[C@@H](O)[C@H]7O)[C@H](O)[C@H]6O[C@@H]6O[C@@H](C)[C@H](O)[C@@H](O)[C@H]6O)CC[C@]5(C)[C@H]4CC[C@]3(C)[C@H]1[C@@H]2C`, the Potency was 5.25 µM (active).
